High-throughput results: PubChem BioAssay, National Center for Advancing Translational Sciences (NCATS)
Hits are enriched below; roughly 10% of the tested compounds scored in any of these assays.
GPT2 inh: Primary qHTS assay for inhibitors of Glutamate pyruvate transaminase 2 (GPT2) | Alanine aminotransferase 2 (Homo sapiens), Q8TD30 | Recombinant GPT2, coupled pyruvate oxidase/HRP Amplex Red fluorescence | Potency, µM (series often up to 57.7 µM), without a hit: at the highest dose activity change, negative = inhibition, actives largely listed as inhibitors | 100,000 compounds, 0.25% hits | AID 1671188, 2021; also: % is scaled to controls: 0 for no effect and ±100 for the full control effect; nearly all actives have a fitted effect of over 60% in size
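Fluorescence read-out: pyruvate from GPT2 turnover coupled to pyruvate oxidase, HRP and Amplex Red (0.2mM ThPP, 0.2U/mL PO and HRP, 50uM Amplex final). Substrates 250uM a-KG, 2mM L-alanine; enzyme 10ng/uL; 30 min RT.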
HEK cytotox: Cytotoxic Profiling in HEK 293 Cell Line of Diverse Libraries Using Quantitative High-Throughput Screening. HEK 293 viability, ATP luminescence (CellTiter-Glo), 48-72 h. Potency, µM (doses to about 115 µM), inactives show top-dose activity change, negative = cytotoxicity, most hits filed as inhibitors. 94,000 compounds, 6.6% hits. AID 1345083, 2018; also: % is scaled to controls: 0 for no effect and ±100 for the full control effect; nearly all actives have a fitted effect of over 60% in size
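qHTS cytotoxicity; HEK 293, 250 cells/well; compound pinned; 48 or 72 hr, 37 degree Celsius, 5% CO2, 95% humidity; CellTiter-Glo, 10 min RT; luminescence (ATP).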
3T3 cytotox: Cytotoxic Profiling in NIH 3T3 Cell Line of Diverse Libraries Using Quantitative High-Throughput Screening; NIH 3T3 viability, CellTiter-Glo ATP luminescence, 48-72 h; 94,000 compounds, 4.3% hits; Potency, µM (doses to about 96.7 µM), for inactives: top-dose activity change, negative = cytotoxicity, hits mostly inhibitors; also: % is scaled to controls: 0 for no effect and ±100 for the full control effect; nearly all actives have a fitted effect of over 55% in size
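NIH 3T3 cells at 400 cells/well received 23 nL of compound by pintool and were incubated 48 or 72 h at 37 °C. Viability was read as ATP-coupled CellTiter-Glo luminescence.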
hNpr1 antagonist: Natriuretic polypeptide receptor (hNpr1) antagonism - Primary qHTS | Atrial natriuretic peptide receptor 1 (Homo sapiens), P16066 | HEK293 hNpr1 GloSensor cGMP, ANP-stimulated luminescence | Potency, µM (top dose mostly 46.3 µM), for the others: at the top dose activity change, negative = inhibition, hits mostly inhibitors | AID 1347048, 2019 | 76,000 compounds, 1.6% hits; calls by dose curve; also: % is scaled to controls: 0 for no effect and ±100 for the full control effect; nearly all actives have a fitted effect of over 60% in size
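Compound pre-incubated 30 min at room temperature on GloSensor-loaded HEK293 cells stably carrying hNpr1 and the pGS-40F cGMP biosensor. Stimulation uses hNppA at 0.1 nM final; luminescence is taken at baseline and 20 min post-agonist.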
FLuc inh-1: Firefly luciferase inhibition profiling of diverse chemical library using quantitative high-throughput screening. Luciferin 4-monooxygenase (Photinus pyralis), P08659. purified P. pyralis luciferase, luminescence, biochemical. Potency, µM (doses to about 115 µM), hits mostly inhibitors. 76,000 compounds, 2.5% hits; also: % is scaled to controls: 0 for no effect and ±100 for the full control effect; nearly all actives have a fitted effect of over 65% in size
Target sequence (P08659 whole entry, looked up): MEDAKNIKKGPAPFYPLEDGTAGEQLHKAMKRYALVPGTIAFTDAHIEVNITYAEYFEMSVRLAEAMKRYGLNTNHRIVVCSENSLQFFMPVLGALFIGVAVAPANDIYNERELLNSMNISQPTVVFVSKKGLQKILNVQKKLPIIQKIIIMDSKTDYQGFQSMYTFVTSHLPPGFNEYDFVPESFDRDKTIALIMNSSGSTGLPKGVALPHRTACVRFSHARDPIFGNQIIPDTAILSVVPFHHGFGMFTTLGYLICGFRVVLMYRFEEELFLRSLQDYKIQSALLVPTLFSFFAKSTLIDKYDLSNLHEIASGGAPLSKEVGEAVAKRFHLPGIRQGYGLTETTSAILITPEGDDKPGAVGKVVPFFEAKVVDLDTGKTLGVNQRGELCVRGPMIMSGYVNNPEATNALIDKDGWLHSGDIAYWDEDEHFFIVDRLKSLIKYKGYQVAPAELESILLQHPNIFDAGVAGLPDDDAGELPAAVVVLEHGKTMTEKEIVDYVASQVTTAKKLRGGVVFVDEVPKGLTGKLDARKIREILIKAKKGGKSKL
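Purified 10nM P. pyralis luciferase with 10uM D-luciferin and 10uM ATP in 50mM Tris acetate pH 7.5, 10mM Mg acetate, 0.01% Tween-20, 0.05% BSA. qHTS titration; luminescence read by CCD imager.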
FLuc SDR -ATP: Firefly luciferase (FLuc-C-HiBiT) SDR gain of signal screen - without ATP; AID 1963318, 2024; Potency, µM (series often up to 32.7 µM), inactives show at the top dose activation (signal gain), hits mostly activators; Purified FLuc-C-HiBiT, Nano-Glo HiBiT luminescence, no ATP; shares compounds with FLuc inh-1; 1,300 compounds, 7.8% hits; also: nearly all actives have a fitted effect of over 55% in size
FLuc SDR ATP: Firefly luciferase (FLuc-C-HiBiT) SDR gain of signal screen - plus ATP; Potency, µM (doses to about 32.7 µM), without a hit: at the highest dose activation (gain of signal), hits mostly activators; purified FLuc-C-HiBiT + ATP, HiBiT complementation luminescence; AID 1963319, 2024; 1,300 compounds, 8.7% hits; shares compounds with FLuc inh-1;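 also: signal reports ligand binding via conformational change of the enzyme rather than luciferase catalysis; % of control where 0% means no effect; nearly all actives have a fitted effect of over 55% in size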
FLuc inh-2: Firefly luciferase (FLuc-C-HiBiT) enzymatic inhibition screen - Functional assay | Potency, µM (series often up to 32.7 µM), without a hit: at the highest dose activity change, negative = inhibition, usual class: inhibitors | purified FLuc-C-HiBiT enzyme, luciferin luminescence | shares compounds with FLuc inh-1 | 1,300 compounds, 42% hits; also: % is scaled to controls: 0 for no effect and ±100 for the full control effect; nearly all actives have a fitted effect of over 70% in size
Npr1 antag conf: Natriuretic polypeptide receptor (hNpr1) antagonism - Confirmation; 1,400 compounds, 76% hits; HEK293 hNpr1 cGMP GloSensor luminescence, ANP-stimulated; shares compounds with hNpr1 antagonist; Potency, µM (doses to about 57.6 µM), for the others: at the highest dose activity change, negative = inhibition, hits mostly inhibitors; calls by dose curve; also: nearly all actives have a fitted effect of over 70% in size
Npr2 selectivity: Natriuretic polypeptide receptor (hNpr2) antagonism - Subtype selectivity assay; Potency, µM (doses to about 57.6 µM), for inactives: at the highest dose activity change, negative = inhibition, actives largely listed as inhibitors; shares compounds with hNpr1 antagonist; AID 1347046, 2019; HEK293 hNpr2 GloSensor cGMP luminescence, CNP-stimulated; 1,400 compounds, 67% hits; calls by dose curve; also: nearly all actives have a fitted effect of over 70% in size
FLuc inh counter: Natriuretic polypeptide receptor (hNpr1) antagonism - Confirmation firefly luciferase (FLuc) inhibition counterscreen. shares compounds with hNpr1 antagonist. purified FLuc enzyme, luminescence, Km substrate. Potency, µM (top dose mostly 57.6 µM), inactives show top-dose activity change, negative = inhibition, most hits filed as inhibitors. 1,400 compounds, 0.7% hits. AID 1347047, 2019; also: 0% is about no effect
GloSensor cGMP: Natriuretic polypeptide receptor (hNpr1) antagonism - Counterscreen GloSensor control cell line; 1,400 compounds, 69% hits; HEK293 GloSensor cGMP, SNP-stimulated, luminescence; shares compounds with hNpr1 antagonist; Potency, µM (titrated, usually from 57.6 µM), inactives show at the top dose activity change, negative = inhibition, hits mostly inhibitors; AID 1347051, 2019; calls by dose curve; also: % is scaled to controls: 0 for no effect and ±100 for the full control effect; nearly all actives have a fitted effect of over 70% in size
* marks the source's active call; other numbers are inactive results; i = inactive; ? = inconclusive; . = not tested or not shown; [ ] = remark or other dose. Unless noted, calls follow the shape of the dose curve; as a rule, active = well fitted curve in the direction sought with a large enough effect; inconclusive = small, poorly fitted or top-dose-only effect, or another doubt; inactive = no such curve, though single readings can be large; an effect the other way counts as inactive or inconclusive. Potency is read from the fitted curve at half-maximal effect.

SMILES	GPT2 inh	HEK cytotox	3T3 cytotox	hNpr1 antagonist	FLuc inh-1	FLuc SDR -ATP	FLuc SDR ATP	FLuc inh-2	others
CN1c2cc(C(=O)Nc3ccc(Cl)c(Cl)c3)ccc2C(=O)N2CCCCCC21 (stereo unspecified)	-2%	-30%	?	-1%	i	.	.	.
COCCN1C(=O)c2cccn2CC1CNC(=O)c1ccc(F)cc1 (stereo unspecified)	i	-1%	2%	0%	i	.	.	.
CCN1CCCC12Cc1ccccc1CN(C(=O)c1ccccc1)C2 (stereo unspecified)	-9%	?	?	.	.	.	.	.
Cc1ccc(S(=O)(=O)N2CCC(n3cnnc3-c3ccccc3)CC2)cc1C	i	?	?	-23%	i	.	.	.	Npr1 antag conf=?;Npr2 selectivity=?;FLuc inh counter=-1%;GloSensor cGMP=-4%
CNC(=O)c1cc(C2CC2)nc2c1c(C1CCN(C(=O)CN(C)C)CC1)nn2C	.	0%	-3%	.	.	.	.	.
CN1Cc2ccc(C(=O)NCCOc3ccccc3)cc2OCC1=O	.	.	.	.	.	19%[49.3 µM]	?	?
CCC(=O)N1CCc2c(C(=O)Nc3ccc(OC)c(OC)c3)cccc21	-8%	-16%	-16%	2%	i	.	.	.
O=C(Nc1cccnc1)c1nc2c(o1)CCN(Cc1cccc(O)c1)CC2	2%[88.5 µM]	?	-16%[138 µM]	?	4µM*	21%[49.3 µM]	16%[49.3 µM]	?
COc1cccc(CNC(=O)c2cc(-c3cccs3)c3cccn3n2)c1	i	?	?	.	.	.	.	.
Cc1ccc(-n2nc(C)c([C@@H]3C=C[C@@H](NC(=O)Nc4ccc(Cl)cc4)C3)c2C)cc1Cl	i	16µM*	28µM*	?	10µM*	15%	16%	?
O=C(Nc1ccccc1C(=O)O)c1ccccc1	.	.	.	.	.	18%	10%	?
COCCCNc1nc(-c2c(C)noc2C)cc2cc(CN(C)C)oc12	?	-29%[172 µM]	?	4%[70.6 µM]	i	.	.	.
O=C(COc1ccccc1[N+](=O)[O-])Nc1ccc(-c2nc3ccccc3s2)cc1	.	.	.	.	.	15%	10%	-6%
Cc1ccc(Cn2c(C3CCN(C(=O)c4ccc(C)c(F)c4)CC3)n[nH]c2=O)cc1	i	?	-12%	-3%	i	.	.	.
COc1ccc(OC)c(C2CCN(c3ncncn3)C2)c1 (stereo unspecified)	-13%[11.5 µM]	?	?	4%	i	.	.	.
CC1=NS(=O)(=O)N(C)C=C1C(=O)OCc1nc(Cc2ccc(C)cc2)no1	i	-27%	-22%	11µM*	i	.	.	.	Npr1 antag conf=22µM*;Npr2 selectivity=?;FLuc inh counter=2%;GloSensor cGMP=19µM*
Cc1ccc(S(=O)(=O)N2CCC(CCC(=O)NCCc3ccccc3)CC2)cc1	-6%	?	?	.	.	.	.	.
NS(=O)(=O)c1cccc(N=Cc2c(O)[nH]c3ccccc23)c1	.	.	.	.	.	15%	8%	-12%
O=C(Nc1ccccc1)N1CCCN(c2ccc3nnc(C4CC4)n3n2)CC1	.	-3%	-6%	.	.	.	.	.
O=C(NCc1cccnc1)C1CCN(C(=O)c2ncn3c2COC(c2ccc(F)cc2)C3)CC1 (stereo unspecified)	-4%	-4%	i	-2%	?	.	.	.
O=C(Cc1ccc(-c2ccccc2)cc1)N1CC(COc2ccccc2)C2(C1)CN(C(=O)c1cn[nH]c1)C2 (stereo unspecified)	-10%	?	?	-15%	i	.	.	.
CCCCOc1nc(N)c2[nH]c(=O)n(CCCN(CCCN3CCOCC3)Cc3cccc(CC(=O)OC)c3)c2n1	.	.	.	.	.	12%	7%	4%
O=C(COc1ccccc1)Nc1nnc(S(=O)(=O)Nc2ccccc2)s1	.	.	.	.	.	13%	8%	?
COc1ccc(N2Cc3c(NCC(C)(C)C)ncnc3N(C)CC2=O)cc1	?	-8%	-22%	-2%	i	.	.	.
C=CCN1CC(C)(C)CN(S(=O)(=O)c2ccc(C)cc2)CC1=O	.	-8%	?	.	.	.	.	.
COc1cccc(C(=O)N2CCC(Oc3ccccc3-c3nc(C4CCOCC4)no3)C2)c1 (stereo unspecified)	i	?	?	-4%	i	.	.	.
O=C(Cc1ccc(F)cc1)NC1CCCN(c2ccc3nnc(C4CC4)n3n2)C1 (stereo unspecified)	.	-3%	-29%	.	.	.	.	.
Cn1nccc1C(=O)N1CCC(Oc2ccccc2)C1 (stereo unspecified)	-21%	1%	-9%	4%	i	.	.	.
COc1ccc(-c2cc(N3CCCN(C(=O)c4cccc(Cl)c4)CC3)n[nH]2)cc1	?	?	?	?	i	.	.	.	Npr1 antag conf=24µM*;Npr2 selectivity=14µM*;FLuc inh counter=3%;GloSensor cGMP=-1%
